Cruzain noTriton = qHTS Assay for Promiscuous and Specific Inhibitors of Cruzain (without detergent); purified cruzain, Z-FR-AMC fluorescence, no detergent; hit rate 2.3% among 200,000; AID 1476, 2009; Potency, µM, for the others: max response, negative = inhibition, actives largely listed as inhibitors; Cruzipain (Trypanosoma cruzi), P25779;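 note: plate controls were enzyme without inhibitor for no effect and buffer without enzyme for full effect; nearly all actives have a fitted effect of over 40% in size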
Target sequence (P25779 123-467 limits assumed): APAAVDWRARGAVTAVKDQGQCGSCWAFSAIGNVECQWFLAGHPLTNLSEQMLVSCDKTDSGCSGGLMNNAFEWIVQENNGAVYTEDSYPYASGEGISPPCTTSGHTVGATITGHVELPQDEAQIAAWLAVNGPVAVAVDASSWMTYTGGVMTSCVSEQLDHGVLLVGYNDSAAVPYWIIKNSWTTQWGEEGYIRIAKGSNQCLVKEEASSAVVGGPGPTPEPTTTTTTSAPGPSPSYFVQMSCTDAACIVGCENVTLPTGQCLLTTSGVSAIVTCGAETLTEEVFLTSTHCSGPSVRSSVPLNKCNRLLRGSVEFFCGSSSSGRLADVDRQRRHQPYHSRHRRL
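Purified cruzain at 1.5 nM, pre-incubated 15 min with compound at room temperature in 100 mM sodium acetate pH 5.5, 5 mM DTT, 0.00005% Triton X-100. Reaction started with 2 uM Z-FR-AMC; AMC fluorescence increase over 60 s gives rate.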
Cruzain Triton = qHTS Assay for Promiscuous and Specific Inhibitors of Cruzain (with detergent). Cruzipain (Trypanosoma cruzi), P25779. purified cruzain, Z-FR-AMC fluorescence, 0.01% Triton. Potency, µM, without a hit: max response, negative = inhibition, most hits filed as inhibitors. hit rate 0.43% among 200,000. AID 1478, 2009;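 note: plate controls were neutral wells for no effect and buffer without enzyme for full effect; nearly all actives have a fitted effect of over 40% in size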
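Read-out: AMC fluorescence (360 nm excitation, 450 nm emission), four reads over 2 min, first-to-third difference used. Conditions: cruzain 1.5 nM, Z-FR-AMC 2 uM, pH 5.5 acetate, 5 mM DTT, 0.01% Triton X-100.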
The depositor's hits bear a star; ? = inconclusive; ! = a repeat was not active. Hits are enriched below; roughly 2.5% of the tested compounds scored in any of these assays. Calls come from the whole dose curve; as a rule, active = well fitted curve in the direction sought with a large enough effect; inconclusive = small, poorly fitted or top-dose-only effect, or another doubt; inactive = no such curve, though single readings can be large; an effect the other way counts as inactive or inconclusive. Potency is the fitted concentration of half-maximal effect.

SMILES | Cruzain noTriton | Cruzain Triton
O=C(c1ccc2c(c1)N(Cc1cccc(Cl)c1)C(=O)c1ccccc1S2(=O)=O)N1CCc2ccccc21 | 20µM* | -3%
O=c1[nH]c2cc(Cl)ccc2c(O)c1-c1ccc(Oc2ccccc2)cc1 | 10µM* | 2%
N=C1S/C(=C\c2ccccc2)C(=O)N1c1ccc(F)cc1 | 25µM* | 3%
Clc1cccc(Cl)c1/C=N\Nc1nccs1 | ? | -2%
Cc1nc(Nc2ccc(Cl)cc2Cl)sc1C(=O)Nc1ccccc1 | -8% | -5%
O=C(CSc1nnc2scc(-c3ccccc3)n12)N1CCN(Cc2ccccc2)CC1 | -9% | -5%
O=C(Cn1c(=O)c(CNc2ccccc2)cc2cc3c(cc21)OCCO3)Nc1ccccc1Cl | 26% | -2%
COCc1cc(=O)[nH]c(Sc2c(-c3ccccc3)c3ccc(Cl)cc3[nH]c2=O)n1 | ? | -2%
COc1ccc(NC(=O)C2CCN(S(=O)(=O)c3c(C)noc3/C=C/c3cccs3)CC2)cc1 | -10% | -2%
Cn1c(=O)c(=O)n(C)c2cc(S(=O)(=O)Nc3ccc(Cl)c(C(F)(F)F)c3)ccc21 | -14% | -1%
CC(C)(C)c1cc[n+](/C(C(=S)NC2CC2)=C(/[O-])c2ccc(Cl)s2)cc1 | -5% | -10%
CCC(=O)Nc1nnc(CSCc2ccc(F)cc2)s1 | 0% | -1%
Cc1cc2oc(C(=O)Nc3ccc(S(=O)(=O)N(C)c4ccccc4)cc3)cc(=O)c2cc1C | 1% | 0%
CCCCN(C)CCNC(=O)c1c2c(nc3ccccc13)C(=O)N(C1CCCCC1)C2 | -6% | -5%
CCCCc1ccc(NC(=O)c2ccc3c(c2)CCN3S(=O)(=O)c2ccccc2)cc1 | ? | -2%
O=C1C2C3C=CC(C4CC34)C2C(=O)N1/N=C/c1ccc(-c2cccc([N+](=O)[O-])c2)o1 (centres undefined) | 25µM* | -8%
CN1/C(=C\C(=S)NC(=O)c2ccc([N+](=O)[O-])cc2)C(C)(C)c2ccccc21 | ? | -11%
COc1ccc(NC(=O)CN2CCN(S(=O)(=O)c3ccc(Br)cc3)CC2)cc1 | 12% | -2%
Cc1noc(C)c1-c1nc(NCc2cccs2)c2ccccc2n1 | 3% | -2%
CS(=O)(=O)Nc1cccc(-c2cc(NCc3ccccc3)ncn2)c1 | -1% | -3%
O=C(CSc1ccc2ccccc2n1)Nc1nsc(-c2ccc(Cl)cc2)n1 | 32µM*! | 0%
COc1ccc(OCC(=O)Nc2ccc(-c3nc4cc(C)c(C)cc4o3)cc2)cc1 | 1% | 1%
CN(C)CCn1c(CO)nc2c1c(=O)n(C)c(=O)n2C | 3% | 2%
Cn1c(C(=O)N2CCN(c3nc4ccccc4s3)CC2)cc2sccc21 | -22% | -16%
NC(=O)c1c(N)sc2c1CCCCC2 | 25µM* | -21%
SMILES | Cruzain noTriton | Cruzain Triton
CCc1ccc2oc(-c3ccc(NC(=O)c4cccc(Cl)c4Cl)cc3)nc2c1 | -2% | -2%
O=C1CN2CCN(CC2)CC(=O)Nc2ccc(cc2)S(=O)(=O)c2ccc(cc2)NC(=O)CN2CCN(CC2)CC(=O)Nc2ccc(cc2)S(=O)(=O)c2ccc(cc2)N1 | 3.2µM* | 3.2µM*
Cc1ccc(C2=NNC(c3ccc(Cl)cc3)=Nc3ccccc32)o1 | 13µM* | -6%
COc1cccc(C(=O)Nc2cc(C(=O)NCCc3ccccc3)ccc2Cl)c1 | 1% | 2%
CCCn1c(=O)c2ccccc2n2c(SCc3nc4ccccc4s3)nnc12 | 13µM* | 2%
c1ccc(-c2ccc(CN3C[C@@H]4C(c5ccccc5)C5(c6ccccc6)CC4(C5)[C@H]3c3ccccc3)cc2)cc1 (some centres undefined) | 1% | 4%
Cc1ccc(CN2C(=O)C3CCCN3c3ccc(C#N)cc32)cc1 (centres undefined) | 10µM* | 0%
CC1=NN(c2nc(-c3ccc(C)cc3)cs2)C(=O)C1N=Nc1ccc2ccccc2c1 (centres undefined) | 3.2µM* | -7%
COC(=O)CC1c2ccccc2C=C(C2CC2)N1C(=O)OC (centres undefined) | 11% | -2%
O=C(CCNC(=O)c1ccccc1)Oc1ccc([N+](=O)[O-])cc1 | 25µM* | -22%
CCOc1ccc(NC(=O)c2c(Nc3ccccc3C)sc(C(=O)c3ccc(Cl)cc3)c2N)cc1 | -27% | -7%
COc1cccc2sc(NC(=O)CS(=O)(=O)c3ccc(C)cc3)nc12 | ? | -2%
COC(=O)c1c(-c2cccs2)csc1NC(=O)COc1ccc(C)cc1 | -17% | 0%
CCC(Oc1ccccc1F)C(=O)Nc1c(C(=O)c2ccccc2)oc2ccccc12 (centres undefined) | 6% | -3%
O=C(CC1SC(=Nc2ccccc2)N(CCCO)C1=O)Nc1ccc(Cl)cc1 (centres undefined) | ? | -13%
COC(=O)CSc1ncc2c(n1)-c1ccccc1N(Cc1ccccc1C)S2(=O)=O | 13µM* | 0%
COc1ccc(C(=O)NC2c3ccccc3-c3ccccc32)cc1 | 20µM* | 2%
O=C(Nc1nc2ccc3ccccc3c2s1)c1ccc(N2CCCCC2)c([N+](=O)[O-])c1 | 6.3µM* | -5%
O=C(COC(=O)C1CC(=O)N(c2ccccc2)C1)c1ccccc1 (centres undefined) | 0% | 2%
Cc1cccc(N2CCN(c3ccc(C(=O)O)cc3NC(=O)c3cccc(Cl)c3)CC2C)c1 (centres undefined) | 19% | ?
Cc1c(NC(=O)c2ccccc2)cc(C(C)C)c(O)c1S(=O)(=O)c1ccc(Cl)cc1 | ? | -2%
O=C(O)c1ccc(SSc2ccc(C(=O)O)cn2)nc1 | 3% | -3%
COCCN(CCOC)c1ncnc2c1c(-c1ccccc1)cn2-c1ccc(C)c(Cl)c1 | ? | -1%
CCOc1ccccc1-c1noc(CSc2nnc(-c3ccccc3)n2-c2cccc(C)c2)n1 | -6% | -3%
O=C(NC(Cc1cc(=O)[nH]c2ccccc12)C(=O)O)c1ccc(Cl)cc1 (centres undefined) | -1% | -1%
SMILES | Cruzain noTriton | Cruzain Triton
CC(C)=CCOc1ccc(/C=C/C(=O)c2ccc(OCC=C(C)C)cc2OCC(=O)O)cc1 | ? | 20µM*
c1ccc(CNc2nc(-c3ccoc3)nc3ccccc23)cc1 | 25µM* | -3%
Cc1ccc(Sc2ccc(N3CCCC(C(=O)Nc4ccc(F)c(Cl)c4)C3)nn2)cc1 (centres undefined) | -27% | -5%
CC(C)c1ccc(N2C(=O)NC(=O)/C(=C/c3cnc(-c4ccccc4)nc3)C2=O)cc1 | -4% | -7%
COc1ccc2nc(NC(=O)Cc3cccs3)sc2c1 | -13% | 0%
COc1cc2c(cc1OC)C(COc1ccc3c(C)cc(=O)oc3c1)N(C(=O)c1cccc(OC)c1OC)CC2 (centres undefined) | ? | 16%
COC(=O)NC(=S)Nc1ccc(Oc2ccc(Cl)cc2Cl)c(Cl)c1 | 25µM* | -4%
O=C(CSc1ncc2c(n1)-c1ccccc1N(Cc1ccc(Cl)cc1)S2(=O)=O)c1ccc(Cl)cc1 | 20µM* | 4%
N#C/C(=C\c1cn(Cc2ccc(C#N)cc2)c2ccccc12)C(=O)NCc1cccs1 | ? | -3%
C[C@@]12CC[C@@H]3[C@H](CCC4=CC(=O)CC[C@]43C)[C@@H]1CC[C@@H]2C(=O)Cn1cnc2c(=S)nc[nH]c21 | -7% | 3%
FC(F)(F)c1cc(NC(=S)Nc2ccc3ccccc3c2)cc(C(F)(F)F)c1 | -5% | -1%
Cc1ccc(-c2onc(C)c2C)cc1S(=O)(=O)NC1CCC(C)CC1 (centres undefined) | -1% | -7%
COc1ccc(-c2csc(NC(=O)COc3ccc(N(C)S(=O)(=O)c4ccc(C)cc4)cc3)n2)cc1 | 7.9µM* | 1%
CCN(C(=O)CCNC(=O)Cn1cnc2ccccc2c1=O)c1cc(OC)ccc1OC | -4% | -1%
